# Results filed as inconclusive are left out. Activity calls are given as the source filed them. The call rests on the fitted dose curve; in most records, active means well fitted cell-killing curve with a large enough effect (not every such curve was filed as active); inconclusive means small, poorly fitted or top-dose-only effect, or another doubt; inactive means no such curve, though single readings can be large or run the other way.
# Assay: qHTS Assay for Agonists of the Relaxin Receptor RXFP1: Cytotoxicity SAR
# Conditions: HEK293-RXFP1 viability, ATPLite luminescence, 72 h; series mostly up to 78.1 µM
# From the text: The relaxin hormone is involved in the variety of biological functions in normal tissues and diseases. The role of relaxin is well-established in female reproduction and parturition, mammary gland and endometrial development, maintenance of myometrial quiescence during pregnancy. Relaxin signaling through its G protein-coupled receptor (GPCR) RXFP1 results in ECM remodeling through regulation of collagen deposition, cell invasiveness, proliferation and overall tissue homeostasis. […] Recombinant human relaxin (rhRlx) is currently being tested in clinical trials as a protective agent in congestive heart failure, in treating severe preeclampsia, and as an anti-fibrotic agent in systemic sclerosis. In the primary screen, upon relaxin binding RXFP1 activation leads to the activation of adenylate cyclase (AC) via Gs. cAMP will activate PKA, which phosphorylates many signaling proteins. Thus, detection of cAMP increase is an easy and reliable indication of relaxin receptor activation. To screen for agonists of the relaxin receptor, a HEK293T cell line stably transfected with RXFP1 was used. RXFP1 activation was assayed by changes in cAMP levels as detected with a time-resolved fluorescence energy transfer (TR-FRET) cAMP detection kit. We conducted this followup assay to measure the effect of the lead candidates on cell health by measuring ATP levels (ATPLite). NIH Chemical Genomics Center [NCGC] NIH Molecular Libraries Probe Production Centers Network [MLPCN] MLPCN Grant: R03 MH085705-01A1 Assay Submitter (PI): Alexander Agoulnik
# In this assay, the luciferase enzyme catalyzes the conversion of the added substrate D-luciferin to oxyluciferin and light with ATP. Thus, the emitted light is proportional to the ATP concentration. To evaluate the cytotoxic properties of the compounds, HEK293-RXFP1 cells were incubated with compounds for 72 h in growth media (DMEM 10% FBS, 1x Pen/Strep, 0.5 mg/mL G418) in 384-well format. After compound incubation, the levels of ATP in each well were measured with the addition of the ATPLite assay reagent.
row,SMILES,Potency
1,CC(C)Oc1ccccc1C(=O)Nc1ccccc1C(=O)Nc1cccc(C(F)(F)F)c1,inactive
2,COc1ccc(C(=O)Nc2ccccc2C(=O)Nc2cccc(C(F)(F)F)c2)cc1,inactive
3,O=C(NCc1ccco1)c1ccccc1NC(=O)c1ccccc1NC(=O)C1CCCCC1,inactive
4,CCOc1ccccc1C(=O)Nc1sccc1C(=O)Nc1cccc(S(=O)(=O)C(F)(F)F)c1,7.47 µM (active)
5,COc1ccccc1C(=O)Nc1cccc(C(=O)Nc2cccc(C(F)(F)F)c2)c1,18.8 µM (active)
6,O=C(NCc1cccc(C(F)(F)F)c1)c1ccccc1NC(=O)C1CCCCC1,11.8 µM (active)
7,O=C(Nc1cccc(Cl)c1)c1ccccc1NC(=O)C1CCCCC1,29.7 µM (active)

# Source: PubChem BioAssay AID602288 (National Center for Advancing Translational Sciences (NCATS), 2012)
